MARV entry inh – blocks Marburg virus binding to or entry into cells; Marburg virus pseudotyped entry inhibition, cell reporter; Potency, µM (top dose mostly 37.8 µM), for inactives: at the top dose activity change, negative = inhibition, actives largely listed as inhibitors; actives 1.8% (n = 300,000); AID 540276; calls by dose curve; tested in HEK293 cells; also: potency is read from the fitted curve at half-maximal effect; % is scaled to controls: 0 for no effect and ±100 for the full control effect
Shiga toxin inh – Shiga toxin inhibition. Vero cells, Shiga toxin protein synthesis inhibition reporter. actives 9.2% (n = 290,000). inhibition, % at 38.7 µM; in the data active = inhibition mostly above about 28%, no sharp cut-off; inactive = mostly below about 43%; also: 0% is about no effect
CHX counter – affects cycloheximide protein synthesis inhibition readout, counter-screen; max response, %; AID 2314; actives 12% (n = 300,000); cell reporter, cycloheximide protein synthesis inhibition counterscreen; in the data active = max response mostly above about 13%, no sharp cut-off; inactive = mostly below about 14%; also: read at 38.3 µM for the half of the compounds with a filed dose; 0% is about no effect
Lassa entry inh – inhibitors of Lassa virus binding or cell entry | Lassa virus pseudotype entry inhibition, cell reporter | Potency, µM (doses to about 37.9 µM), without a hit: top-dose activity change, negative = inhibition, most hits filed as inhibitors | actives 1.2% (n = 300,000) | AID 540256; calls by dose curve; tested in HEK293 cells; also: potency is read from the fitted curve at half-maximal effect; % is scaled to controls: 0 for no effect and ±100 for the full control effect; nearly all actives have a fitted effect of over 50% in size
Pf growth 96h – inhibits malaria parasite growth, 96 h; P. falciparum luciferase reporter growth, 96 h; Potency, µM (highest dose often 28.7 µM), for inactives: at the top dose activity change, negative = inhibition, hits mostly inhibitors; actives 6.9% (n = 320,000); also: potency is read from the fitted curve at half-maximal effect; % is scaled to controls: 0 for no effect and ±100 for the full control effect
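Readout is luminescence from an integrated firefly luciferase in P. falciparum. Red cells, 2% hematocrit and 0.05% parasitemia final, were cultured with compound through two parasite generations (96 hours) at 37 C, 5% CO2.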
Pf growth 48h – P. falciparum growth inhibition at 48 hours (one generation). P. falciparum luciferase growth in erythrocytes, 48 h. Potency, µM (doses to about 28.7 µM), without a hit: at the highest dose activity change, negative = inhibition, usual class: inhibitors. actives 5.9% (n = 310,000). AID 504832; also: potency is read from the fitted curve at half-maximal effect; % is scaled to controls: 0 for no effect and ±100 for the full control effect
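Read-out is firefly luciferase luminescence from an integrated reporter in P. falciparum, so falling signal marks reduced parasite growth. Infected erythrocytes were at 2% hematocrit and 0.1% parasitemia (final) in Albumax-supplemented RPMI 1640.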
An asterisk follows results filed as active; [ ] = dose if it differs, or a comment. Shown are actives, neighbours in structure and some others; about 19% of the full set was active somewhere. Unless noted, calls follow the shape of the dose curve; as a rule, active = well fitted inhibition curve with a large enough effect; inconclusive = small, poorly fitted or top-dose-only effect, or another doubt; inactive = no such curve, though single readings can be large or run the other way.

Cc1nc(SCc2ccc(Cl)cc2)ncc1C(=O)O was read as MARV entry inh 20.3%[46.1 µM], Shiga toxin inh 59.6*, CHX counter 13.9, Lassa entry inh -13.8%, Pf growth 96h inconclusive and Pf growth 48h 12.3%.
Screening CCOc1cc(C=O)cc(N=Nc2cccc([N+](=O)[O-])c2)c1O returned MARV entry inh 0.9%[46.1 µM], Shiga toxin inh -5.9, CHX counter 0.6, Lassa entry inh -0.5%[46.1 µM], Pf growth 96h inconclusive and Pf growth 48h 5.8%.
For COc1ccc(CNC(=O)CCS(=O)(=O)c2ccc3c(c2)oc(=O)n3C)cc1 the results were MARV entry inh 9.2%[46.1 µM], Shiga toxin inh -1.5, CHX counter -10.3, Lassa entry inh -14.2%[46.1 µM], Pf growth 96h 8.28µM* and Pf growth 48h 14.2%.
`C[N+](C)(C)CCC(=O)c1cccc2ccccc12` gave MARV entry inh 4.47µM*.
For S=C(NN=C1C2CC3CC(C2)CC1C3)Nc1ccccc1 the results were MARV entry inh -8.6%[46.1 µM], Shiga toxin inh 146.0*, CHX counter 52.8*, Lassa entry inh 15.7% and Pf growth 96h 10.4µM*.
Screening O=C(O)CCC(=O)N1N=C(c2ccccc2)CC1c1cccs1 (stereo not drawn) returned MARV entry inh 6.3%[46.1 µM], Shiga toxin inh 5.6, CHX counter 0.9, Lassa entry inh 2.1%, Pf growth 96h -11.8% and Pf growth 48h 14.1%.
COc1ccc(NC(=O)c2cccnc2SC)cc1OC was read as MARV entry inh inconclusive, Shiga toxin inh -6.3, CHX counter -0.2, Lassa entry inh 6.5%[46.1 µM], Pf growth 96h 6.1% and Pf growth 48h 19.8%.
Screening Cc1ccc(C)c(Cn2c(=O)cc(C(F)(F)F)c3c(C)nn(C)c32)c1 returned Lassa entry inh 10.0%[46.1 µM].
For CCO[C@@H]1OC(C(=O)NC2CC2)=C[C@H](c2ccc(C(F)(F)F)cc2)[C@H]1CCCO the results were Shiga toxin inh -11.7, CHX counter 0.1, Pf growth 96h -25.7% and Pf growth 48h -23.2%.
`COc1ccc(Cc2nnc(NC(=O)Nc3ccccc3F)s2)cc1` gave CHX counter -2.8, Pf growth 96h -17.2% and Pf growth 48h 28.1%.
`CN(C)CCn1c(NC(=O)c2ccc(Cl)cc2)nc2ccccc21` gave MARV entry inh 22.7%, Shiga toxin inh 89.0*, CHX counter 38.3*, Lassa entry inh -1.1% and Pf growth 48h inconclusive.
`OC(CNCC(c1ccc(Cl)cc1Cl)c1c[nH]c2ccccc12)c1ccccc1` (stereo not drawn) gave MARV entry inh 7.94µM*, Shiga toxin inh -22.0, CHX counter -2.0, Lassa entry inh inconclusive, Pf growth 96h inconclusive and Pf growth 48h inconclusive.
Screening Nc1nc(-c2ccccn2)nc(N)c1Cc1ccccc1F returned MARV entry inh inconclusive, Shiga toxin inh 78.3*, CHX counter 38.4*, Lassa entry inh inconclusive, Pf growth 96h 5.22µM* and Pf growth 48h inconclusive.
Screening Cc1cc(NC(=O)c2cc(-c3ccco3)on2)nn1Cc1ccc(Cl)cc1 returned MARV entry inh -11.4%, Shiga toxin inh -1.1, CHX counter 2.7, Lassa entry inh inconclusive and Pf growth 48h 6.57µM*.
`CCOC(=O)N1CCN(C(=O)Cn2c(=O)sc3ccccc32)CC1` gave MARV entry inh inconclusive, Shiga toxin inh 2.1, CHX counter 9.2, Lassa entry inh 4.1%, Pf growth 96h -8.4% and Pf growth 48h 22.9%.
Screening COc1ccc(N2CCN(C(=O)c3cc(=O)c4cc(C)cc(C)c4o3)CC2)cc1 returned MARV entry inh -30.4%[46.1 µM], Shiga toxin inh -1.6, CHX counter -1.5, Lassa entry inh -29.8%[46.1 µM], Pf growth 96h -21.5% and Pf growth 48h -0.1%.
For Cc1nc(N2CCN(C)CC2)c2c3c(sc2n1)CCCC3 the results were Shiga toxin inh -9.7, CHX counter 0.6, Pf growth 96h 2.4% and Pf growth 48h inconclusive.
O=S(=O)(Cc1cc(Oc2ccccc2)nc(-c2ccccc2)n1)c1ccccc1 was read as MARV entry inh -27.7%[46.1 µM], Shiga toxin inh 6.1, CHX counter 3.0, Lassa entry inh 2.1%, Pf growth 96h 27.3% and Pf growth 48h 36.6%.
For CCOC(=O)C1(CC2CCCCO2)CCN(Cc2cc(F)ccc2-n2cccn2)CC1 (stereo not drawn) the results were MARV entry inh inconclusive, Shiga toxin inh 72.0, CHX counter 26.7*, Lassa entry inh 20.7%[46.1 µM], Pf growth 96h -25.1% and Pf growth 48h 16.8%.
O=c1c(Br)c(N2CCCCC2)cnn1-c1ccccc1 was read as MARV entry inh -23.5%[46.1 µM], Shiga toxin inh 116.3*, CHX counter 21.0*, Pf growth 96h 29.6% and Pf growth 48h 198.7%.
`COc1ccc(Cc2cnc(N)s2)cc1` gave MARV entry inh -0.2%[46.1 µM], Shiga toxin inh 24.0, CHX counter 5.4, Lassa entry inh 0.1%[46.1 µM], Pf growth 96h -0.3% and Pf growth 48h 55.2%.
`O=C(Nc1cccc(Br)c1)c1ccc(CSc2ccccc2)cc1` gave MARV entry inh 9.9%, Shiga toxin inh 47.1, CHX counter 13.3, Lassa entry inh 2.6%, Pf growth 96h -21.6% and Pf growth 48h 71.1%.
Screening O=C(Oc1ccc(Cl)c2cccnc12)N1CCCCC1 returned MARV entry inh 4.9%, Shiga toxin inh 35.4, CHX counter 12.5, Lassa entry inh 3.5%, Pf growth 96h 142.0% and Pf growth 48h 47.2%.
For Fc1ccc(NCc2nnc(SCc3nnc(-c4ccccc4)o3)n2Cc2ccccc2)cc1 the results were MARV entry inh -11.0%, Shiga toxin inh -2.8, CHX counter -2.7, Lassa entry inh 0.3%, Pf growth 96h -0.2% and Pf growth 48h inconclusive.
For COc1ccc(C[C@H]2CN3C(=NC[C@@H]3Cc3ccc(O)cc3)N2CCNC(=O)c2ccc(C)c(Br)c2)cc1 the results were Shiga toxin inh -3.3, CHX counter -3.9, Pf growth 96h 1.17µM* and Pf growth 48h 3.7µM*.
O=c1c(Br)c(N2CCOCC2)cnn1-c1ccccc1 was read as Shiga toxin inh 91.9*, CHX counter 18.0*, Pf growth 96h 3.8% and Pf growth 48h 259.9%.
Screening O=C(CSc1ccc(-c2ccccn2)nn1)c1ccccc1 returned MARV entry inh inconclusive, Shiga toxin inh 87.5*, CHX counter 49.0*, Lassa entry inh inconclusive, Pf growth 96h 0.0% and Pf growth 48h 100.3%.
Cc1nn(-c2cc(C)c3ccccc3n2)c2c1CCC2 was read as MARV entry inh -3.6%, Shiga toxin inh 9.4, CHX counter -1.1, Lassa entry inh 5.8%, Pf growth 96h 4.8% and Pf growth 48h 32.6%.
For CSc1nnc(Nc2ccccc2C)s1 the results were MARV entry inh inconclusive, Shiga toxin inh 12.3, CHX counter 16.4*, Lassa entry inh 9.7% and Pf growth 96h 9.28µM*.

Source: PubChem BioAssay
